Source: PubChem (National Center for Advancing Translational Sciences (NCATS))
Shown are actives, neighbours in structure and some others; about 9.4% of the full set was active somewhere.
ELG1 genotox: induces genotoxicity in HEK293T cells with luciferase-tagged ELG1; 330,000 compounds, 1.3% hits; AID 504466; Potency, µM (doses to about 46 µM), usual class: activators; HEK293T ELG1-luciferase reporter, luminescence, 16 h; further: nearly all actives have a fitted effect of over 60% in size
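Genotoxic stress is detected as increased luminescence from luciferase-tagged ELG1 in HEK293T cells, measured with ONE-Glo after a 16 hr treatment at 37 °C.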
FLuc modulator: inhibits or activates purified firefly luciferase, miR-21 counter-screen | purified FLuc, Km substrates, luminescence inhibition | Potency, µM (highest dose often 57.5 µM), most hits filed as inhibitors | 360,000 compounds, 6.9% hits | AID 588342; further: nearly all actives have a fitted effect of over 55% in size
Target sequence (P08659 whole entry, looked up): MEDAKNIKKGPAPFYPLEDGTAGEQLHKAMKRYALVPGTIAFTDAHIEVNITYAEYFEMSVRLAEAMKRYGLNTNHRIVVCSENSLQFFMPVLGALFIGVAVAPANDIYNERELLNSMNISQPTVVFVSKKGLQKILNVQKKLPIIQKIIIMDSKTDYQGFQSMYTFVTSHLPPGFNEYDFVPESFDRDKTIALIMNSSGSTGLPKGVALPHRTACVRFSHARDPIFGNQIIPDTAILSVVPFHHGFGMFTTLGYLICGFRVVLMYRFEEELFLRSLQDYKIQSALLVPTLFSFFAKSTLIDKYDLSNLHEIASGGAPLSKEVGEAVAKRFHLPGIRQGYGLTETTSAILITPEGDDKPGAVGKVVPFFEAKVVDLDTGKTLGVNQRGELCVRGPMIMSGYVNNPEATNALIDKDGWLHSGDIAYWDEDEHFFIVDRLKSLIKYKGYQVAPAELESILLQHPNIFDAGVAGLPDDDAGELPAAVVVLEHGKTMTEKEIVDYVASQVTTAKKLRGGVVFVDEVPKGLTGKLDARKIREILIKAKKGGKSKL
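Purified P. pyralis luciferase (10nM final) with 10uM D-luciferin and 10uM ATP (Km levels) in 50mM Tris acetate pH 7.5, 10mM Mg acetate, 0.01% Tween-20, 0.05% BSA; qHTS 6-point titration, ~60 µM downward; luminescence read.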
NPC1 promoter act: NPC1 promoter activation; Huh7 NPC1 promoter luciferase reporter, 24 h; Potency, µM (highest dose often 9.22 µM), hits mostly activators; 320,000 compounds, 2.4% hits; AID 485313; further: nearly all actives have a fitted effect of over 60% in size
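Luminescence read-out of NPC1 promoter-driven luciferase in stably transfected Huh7 cells; compounds delivered in DMSO and left 24 h at 37C, 5% CO2, qHTS titration format.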
SMN2 splice enh: enhancers of SMN2 splice variant expression; HEK293 SMN2-luciferase splicing reporter, luminescence, 30-36 h; Potency, µM (titrated, usually from 46.1 µM), usual class: activators; 210,000 compounds, 2.8% hits; further: nearly all actives have a fitted effect of over 55% in size
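qHTS luciferase splicing reporter: luminescence rises when SMN2 exon 7 is included in transfected HEK293 cells. Compound exposure lasted 30-36 h at 37C, with 4.5 mM final sodium butyrate as control, followed by a ONE-Glo read.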
ELG1 DNA repair: ELG1-dependent DNA repair inhibition | HEK293T ELG1-luciferase reporter, luminescence, 16 h; DNA damage induced by 5-fluorouridine | Potency, µM (top dose mostly 46.1 µM), most hits filed as inhibitors | 330,000 compounds, 2.3% hits | AID 504467; further: nearly all actives have a fitted effect of over 55% in size
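DMSO vehicle served as the neutral condition. Each well held 2,000 cells given 5-fluorouridine plus compound; after 16 hr at 37 °C/5% CO2, ONE-Glo was added and luciferase measured 30 min later.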
Rab9 prom act: activators of Rab9 promoter. 320,000 compounds, 2.8% hits. Potency, µM (highest dose often 9.22 µM), hits mostly activators. Huh7 Rab9 promoter-luciferase reporter, luminescence, 24 h. AID 485297; further: nearly all actives have a fitted effect of over 60% in size
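Steps: seed 1500 Huh7 Rab9-luc cells per well, rest 2 h at 37 °C; add compound in DMSO; incubate 24 h; add luciferase reagent, 10 min ambient; read luminescence.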
Hits are given with their value; 0 = inactive; ? = inconclusive; - = no result given; [ ] = remark or other dose. The call rests on the fitted dose curve; in most records, active means well fitted curve in the direction sought with a large enough effect; inconclusive means small, poorly fitted or top-dose-only effect, or another doubt; inactive means no such curve, though single readings can be large; an effect the other way counts as inactive or inconclusive.

SMILES	ELG1 genotox	FLuc modulator	NPC1 promoter act	SMN2 splice enh	ELG1 DNA repair	Rab9 prom act
O=C(Nc1cc(S(=O)(=O)N2CCOCC2)ccc1O)c1ccc(NS(=O)(=O)c2ccc(Cl)s2)cc1	0	0	0	0	0	0
Cn1cc(Cl)c(C(=O)N/N=C/c2ccc(OS(=O)(=O)c3ccccc3)cc2)n1	0	24µM	0	0	?	0
CCC(=O)Nc1sc2c(c1C#N)CCC2	0	0	0	0	0	0
CNC(=O)c1cc(Nc2nnc(C)c3ccccc23)ccc1OC	?	0	0	0	?	0
O=C(N/N=C/c1cn(-c2ccccc2)nc1-c1cccs1)c1ccncc1	0	11µM	0	0	0	0
Cc1ccc(NC(=O)N2CCc3c([nH]c4ccccc34)C2c2ccccc2F)c(Cl)c1 (centres undefined)	-	0	-	-	-	-
O=[N+]([O-])c1cccc(-c2ccc(C(=S)N3CCN(c4ccccc4)CC3)o2)c1	0	?	0	-	0	0
Cc1cccc(N2CCN(C(=O)c3cn(C)c(=O)c4c3c3ccccc3n4C)CC2)c1C	0	0	0	0	23µM	0
CCN(c1ccccc1)S(=O)(=O)c1nnc(NC(=O)c2cccs2)s1	-	0.34µM	-	-	-	-
COc1ccc(CCCC(=O)Nc2ccccc2F)cc1	?	13µM	0	0	?	?
CCOC(=O)C1CCN(C(=O)c2cc3cc(C)ccc3[nH]2)CC1	?	0	2.82µM	-	?	3.16µM
Cc1ccc(N2CCN(C(=O)c3nn(C)c4c3CSc3ccccc3-4)CC2C)cc1 (centres undefined)	-	0	-	-	-	-
CCc1ccc(-c2nnn(CCC(=O)OC)n2)cc1	0	15.1µM	0	0	?	0
Cc1cc(C)c(Cn2c3ccccc3c3cnn(CC(=O)NCC(C)c4ccccc4)c(=O)c32)c(C)c1 (centres undefined)	-	0	-	0	-	-
CCOC(=O)C1CCN(C(=O)COC(=O)CNC(=O)c2sc3ccccc3c2Cl)CC1	0	9.5µM	0	-	0	0
COc1ccc(-n2nc(C(=O)NCC(=O)N3CC(C)CC(C)C3)c3ccccc3c2=O)c(OC)c1 (centres undefined)	0	?	0	-	?	0
COc1ccc(C(=O)Nc2cccc(OC(=O)c3ccco3)c2)cc1	4.6µM	13µM	?	-	?	?
C/C=C/C=C\C(=O)Nc1cccc(C2=NOC3(C2)C[C@@H](C(N)=O)N(C(=O)c2cc([N+](=O)[O-])cc([N+](=O)[O-])c2)C3)c1 (some centres undefined)	0	3.01µM	0	-	0	0
Cc1ccc(NC(=O)c2ccc(OC(=S)N3CCOCC3)cc2)cc1	?	0	?	0	?	2µM
CCC1CCc2c(sc(NC(=O)c3ccoc3C)c2C(N)=O)C1 (centres undefined)	?	6.7µM	0	?	?	0
COc1ccc(NC(=O)c2cc3ccccn3n2)cc1	1.16µM	2.13µM	1µM	6.31µM	?	?
CCN(C(=O)C1CCN(S(=O)(=O)c2ccc3c(c2)CCCN3C(=O)C2CCC2)CC1)c1cccc(C)c1	-	0	-	-	-	-
c1ccc(Nc2nc(NCc3ccco3)c3ccccc3n2)cc1	0	?	0	-	9.2µM	0
Cc1ccc2c(COC(=O)CNC(=O)c3ccccc3)cc(=O)oc2c1	0	19µM	0	0	?	0
N=c1oc2ccccc2cc1C(=O)Nc1ccccc1	0.82µM	0.757µM	0.501µM	-	?	1.26µM
SMILES	ELG1 genotox	FLuc modulator	NPC1 promoter act	SMN2 splice enh	ELG1 DNA repair	Rab9 prom act
Cc1ccc(C2=NN(S(C)(=O)=O)C(c3ccc4nccnc4c3)C2)cc1 (centres undefined)	?	?	?	13µM	?	?
COc1ccccc1N=c1scc(-c2ccc3c(c2)NC(=O)CO3)n1CC1CCCO1 (centres undefined)	0	0	0	0	16µM	0
O=C(O)Cc1ccc(NC(=O)Nc2ccc3c(c2)OCO3)cc1	?	9.53µM	0	-	?	?
Cc1cc(C(=O)COC(=O)c2ccc(NC(=O)CC#N)cc2)c(C)n1CCc1ccc(F)cc1	0	0	0	-	0	0
COc1ccccc1NC(=O)C1=C(C)Nc2nc(SCc3ccccc3)nn2C1c1cccs1 (centres undefined)	-	0	-	0	-	-
Cc1ccc(S(=O)(=O)N2CCN(C(=O)COC(=O)CSc3ccc(C)c(C)c3)CC2)c(C)c1	0	0	0	-	0	0
Cc1ccc(-c2cc(C(=O)N3CCc4ccccc4C3)[nH]n2)cc1C	0	0	0	-	?	0
CCc1ccc(/C=C2\SC(=S)N(CCC(=O)Nc3cc(C)on3)C2=O)cc1	0	16.9µM	0	-	0	0
COc1cc(C(=O)N2CCN(c3ccc(Nc4ccccc4)nn3)CC2)cc(OC)c1OC	-	0	-	-	-	-
O=C(Nc1ccccc1N1CCOCC1)c1cc2ccccc2o1	0	9.53µM	?	-	0	0
CCS(=O)(=O)c1ccc(-c2cccc(NC(=O)c3ccco3)c2)nn1	0	0	0	-	0	0
N#Cc1cc2c(nc1SCC(=O)O)CCCCC2	0	0	0	-	0	0
CCN1CCN(S(=O)(=O)c2ccc(Cl)c(C(=O)NC3CC3)c2)CC1	0	0	0	-	?	0
Cc1cc(Cl)ccc1OCCSc1nnc(-c2cccs2)o1	-	0	-	-	-	-
Cc1cc(C)n(-c2ccc(C(=O)Nc3cccc([N+](=O)[O-])c3)cc2)n1	0	0	0	0	?	0
Cc1ccc(C)c(-n2nnnc2Sc2nnnn2-c2ccccc2)c1	0	0	0	0	21µM	0
COc1cccc(-n2cnc3scc(-c4cccs4)c3c2=O)c1	0	0	0	0	0	0
O=C(c1noc2c1CCCCC2)N1CCN(c2cccc(C(F)(F)F)c2)CC1	-	0	-	-	-	-
COc1cc(NC(=O)c2ccccc2)c(C)cc1NC(=O)CC(CC(=O)O)c1ccccc1 (centres undefined)	0	13µM	0	-	0	0
CCc1ccc(OCC(=O)NCc2ccco2)c(Br)c1	?	9.53µM	?	0	?	?
N#CCSc1nc2ccccc2o1	0	0	0	-	0	0
CSCCOC(=O)C1=C(C)NC(=O)NC1c1ccc2c(c1)OCO2 (centres undefined)	0	0	0	-	0	0
Cc1ccc(-c2cc(C(=O)N(C)Cc3cnn(C)c3C)c3cc(Br)ccc3n2)cc1	0	10.7µM	0	0	5.8µM	0
Cn1c(=O)c2c(SCC(=O)Nc3ccccc3C(F)(F)F)nc(C3CCCC3)nc2n(C)c1=O	-	0	-	-	-	-
O=C(CNC(=O)c1ccccc1C(=O)O)c1ccccc1	?	12µM	2.8µM	0	?	3.5µM
CN(C)c1ccc(N/C=C/C(=O)C(C)(C)C)cc1	?	5.4µM	0	0	?	0
O=C1NN(c2ccccc2)C(=O)/C1=C\c1ccc2c(c1)OCO2	0	5.4µM	0	-	0	0
COc1cc(NC(=O)c2cccc(COCC(F)(F)C(F)F)c2)cc(OC)c1OC	0	0	0	0	?	0
Cc1ccc(/C=C/C(=O)c2ccc(C)cc2)cc1	?	1.3µM	0	0	?	0
COc1cccc2oc3ccc(C#Cc4ccccn4)cc3c(=O)c12	?	1.1µM	0.79µM	-	?	1.8µM
